Reference: PubChem BioAssay
Active and inactive are the calls of the source.

Experiment: plasmodial surface anion channel blockers, osmotic lysis – cell-based, P. falciparum Indochina, OD700, 1 h, primary screen (AID 1154)
Settings: P. falciparum Indochina infected RBC osmotic lysis, higher = more signal, called active from +8 up or from −8 down

z-score, active:
O=C1C2C=CC(C(O)c3c(F)cccc3Cl)N(Nc3ccc([N+](=O)[O-])cc3)C2C(=O)N1c1ccccc1 (centres undefined) 30
[N-]=[N+]=Nc1ccccc1[C@@H]1OC(c2ccc(OCCCO)cc2)=N[C@]1(CCS(=O)(=O)c1ccccc1)C(=O)NCC(O)CO (some centres undefined) 28.9
C=CC[C@@]1(C(=O)OC)N=C(c2ccc(OCCCO)cc2)O[C@@H]1c1ccccc1N=[N+]=[N-] 30.6
CN1C(=O)C2C(C3CC3)C=C3CN(Cc4cccc(Cl)c4)[C@@H]([C@@H](O)Cc4ccccc4)C3C2C1=O (some centres undefined) 8.18

z-score, inactive:
COCCCNC(=O)[C@@H]1c2ccccc2C(=O)N(Cc2ccc(OC(F)(F)F)cc2)[C@H]1c1ccc(CO)cc1 1.93
Cc1ccc(F)cc1S(=O)(=O)N[C@H]1CCN(Cc2ccc(OC(C)C)cc2)C1 2.31
CC1CC/C=C\[C@H]2OC34C=CCN(c5ccc(Cl)cc5)C(=O)[C@H]3N(CCCCCCO)C(=O)[C@]4(C)C2C(=O)O1 (some centres undefined) -0.108
COC(=O)[C@@]1(Cc2ccc(OC)cc2)[C@H]2c3cc(C(=O)N4CCCC4)n(CCn4cc([N+](=O)[O-])nc4C)c3C[C@H]2CN1C(=O)c1ccccc1 2.38
COc1ccccc1CN1C(=O)c2ccccc2[C@](Cc2ccccc2I)(C(=O)NCC(C)C)[C@@H]1c1ccc(CO)cc1 4.68

Experiment: plasmodial surface anion channel blockers, osmotic lysis – cell-based, P. falciparum Indochina, OD700, 2 h, primary screen (AID 1155);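 further: lysis reports solute entry through the parasite surface anion channel PSAC; channel blockers reduce lysis of infected cells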
Settings: P. falciparum Indochina infected erythrocytes, higher = more signal, called active from +8 up or from −8 down

z-score, inactive:
CCOC(=O)C1=CC[C@@H](c2ccc(OC)cc2)N(S(=O)(=O)c2ccc(C)cc2)[C@H]1c1ccc(C)cc1 0.905
CCOC(=O)C[C@H]1[C@H](OC(=O)Cc2ccc3c(c2)OCO3)[C@@H](NC(=O)c2ccc3ccccc3n2)c2cc(OCCCO)ccc2N1C(=O)Cc1ccc(OC)cc1 5.31
CC(C)(C)N1CC=CC23O[C@@H]4C=CCOC(=O)[C@@H]4[C@H]2C(=O)N(CCO)[C@@H]3C1=O (some centres undefined) 0.184
CCOC(=O)C1=CC[C@@H](c2ccc(OC)cc2)N(S(=O)(=O)c2ccc(C)cc2)[C@H]1CC -0.258
COc1ccc(NN2C(C(O)c3ccc(I)cc3)C=CC3C(=O)N(C4CCCCC4)C(=O)C32)cc1 (centres undefined) 1.16
C=CCOC(=O)[C@H]1[C@@H]2C(=O)O[C@@H](c3ccccc3)[C@@H](c3ccccc3)N2[C@@H](c2ccc(OCCOC(=O)[C@@H]3C[C@@H]4C(=O)N[C@@H](CCCC[N+](C)(C)C)C(=O)N4[C@@H]3c3ccc(O)cc3)cc2)[C@]12C(=O)Nc1ccc(I)cc12 -0.497
Cc1ccc(S[C@]2(C(=O)NCc3ccccc3)CC(=O)N(Cc3ccccc3C(F)(F)F)[C@@H]2c2ccc(CO)cc2)cc1 -0.797
CC(C)=CCCC(C)=CC(O)C1C=CC2C(=O)NC(=O)C2N1Nc1ccccn1 (centres undefined) -0.531
O=C1O[C@H](c2ccccc2)[C@H](c2ccccc2)N2[C@H]1[C@@H](C(=O)O)[C@]1(C(=O)Nc3ccc(C#CCCO)cc31)[C@H]2c1ccc(OCCO)cc1 0.927
C=CCN1C(=O)[C@@]2(O[C@@H](CCn3cc([C@H](O)c4ccccc4)nn3)[C@H]([Si](C)(C)c3ccc(OC)cc3)[C@H]2C)c2cc(N3C(=O)c4cccc5cccc3c45)ccc21 1.81
NC(=O)NCC#Cc1ccc2c(c1)[C@]1(C(=O)N2)[C@H](c2ccc(OCCO)cc2)N2[C@H](c3ccccc3)[C@H](c3ccccc3)OC(=O)[C@H]2[C@@H]1C(=O)O -0.7
CO[C@H]1O[C@H](CO)[C@@H](OC(=O)Nc2ccc3c(c2)OCO3)[C@H](OC(=O)Nc2ccccc2-c2ccccc2)[C@H]1OC(=O)Nc1ccccc1-c1ccccc1 0.825
CC1CC/C=C\[C@H]2OC34C=CCN(c5ccc6ccccc6c5)C(=O)[C@H]3N(C(C)CO)C(=O)[C@@H]4C2C(=O)O1 (some centres undefined) 0.222
COC(=O)[C@@]1(Cc2ccc(OC)cc2)[C@H]2c3cc(C(=O)N4CCCC4)n(Cc4ccc(C(F)(F)F)nc4)c3C[C@H]2CN1C(=O)c1ccccc1 4.52
Cc1ccc(C(C)CC(O)C2C=CC3C(=O)N(C)C(=O)C3N2Nc2ccccc2)o1 (centres undefined) 0.962
C=CC[C@@]1(C(=O)N(C)C)N=C(c2ccc(OCCCO)cc2)O[C@@H]1c1ccccc1CN=[N+]=[N-] 6.73
COC(=O)[C@@]1(Cc2ccccc2)[C@H]2c3cc(C(=O)N4CCCC4)n(Cc4ccc(OC)c(OC)c4)c3C[C@H]2CN1C(=O)c1ccccc1 0.41
N#Cc1ccc(NN2C(C(O)C3CC=CCC3)C=CC3C(=O)N(c4ccccc4)C(=O)C32)cc1 (centres undefined) 3.34
C=C(C)[C@@H]1CC=C(C(O)C2C=CC3C(=O)N(c4ccccc4)C(=O)C3N2Nc2ccc([N+](=O)[O-])cc2)CC1 (some centres undefined) 1.9
COc1ccc([Si](C)(C)[C@H]2[C@H](CCO)O[C@@]3(C(=O)N(Cc4cccc(N(C=O)c5ccccc5)c4)c4ccccc43)[C@@H]2C)cc1 2.47
CCCCC(O)C1C=CC2C(=O)N(c3ccccc3)C(=O)C2N1Nc1ccc([N+](=O)[O-])cc1 (centres undefined) 1.38
COc1ccc([Si](C)(C)[C@@H]2[C@@H](CC(=O)N3CCC[C@H]3CO)O[C@]3(C(=O)N(Cc4ccc(N5CCOC5=O)cc4)c4ccccc43)[C@H]2C)cc1 0.176
CC(C)NC(=O)[C@@H]1c2ccccc2C(=O)N(Cc2ccccc2C(F)(F)F)[C@H]1c1ccc(CO)cc1 0.0744
CCCCCC1=C2CNC(Cc3ccccc3)(C(=O)OC)C=C2C(C)C1=O (centres undefined) -0.21
CN(C)c1ccc(C(O)C2C=CC3C(=O)N(Cc4ccccc4)C(=O)C3N2n2cnnc2)cc1 (centres undefined) -0.318
COCCCNC(=O)[C@@H]1c2ccccc2C(=O)N(Cc2ccc(OC(F)(F)F)cc2)[C@H]1c1ccc(CO)cc1 0.566
Cc1ccc(F)cc1S(=O)(=O)N[C@H]1CCN(Cc2ccc(OC(C)C)cc2)C1 0.709
CC1CC/C=C\[C@H]2OC34C=CCN(c5ccc(Cl)cc5)C(=O)[C@H]3N(CCCCCCO)C(=O)[C@]4(C)C2C(=O)O1 (some centres undefined) -0.36
COC(=O)[C@@]1(Cc2ccc(OC)cc2)[C@H]2c3cc(C(=O)N4CCCC4)n(CCn4cc([N+](=O)[O-])nc4C)c3C[C@H]2CN1C(=O)c1ccccc1 0.0212
CN1C(=O)C2C(C3CC3)C=C3CN(Cc4cccc(Cl)c4)[C@@H]([C@@H](O)Cc4ccccc4)C3C2C1=O (some centres undefined) 1.25
COc1ccccc1CN1C(=O)c2ccccc2[C@](Cc2ccccc2I)(C(=O)NCC(C)C)[C@@H]1c1ccc(CO)cc1 1.44

z-score, active:
O=C(NCC(O)CO)[C@@]1(CCS(=O)(=O)c2ccccc2)N=C(c2ccc(OCCCO)cc2)O[C@H]1c1ccccc1 (some centres undefined) 19.1
O=C1C2C=CC(C(O)c3c(F)cccc3Cl)N(Nc3ccc([N+](=O)[O-])cc3)C2C(=O)N1c1ccccc1 (centres undefined) 21
[N-]=[N+]=Nc1ccccc1[C@@H]1OC(c2ccc(OCCCO)cc2)=N[C@]1(CCS(=O)(=O)c1ccccc1)C(=O)NCC(O)CO (some centres undefined) 27.2
C=CC[C@@]1(C(=O)OC)N=C(c2ccc(OCCCO)cc2)O[C@@H]1c1ccccc1N=[N+]=[N-] 27.4
